outcome, Potency and activity change, negative = inhibition data for five compounds are collected here from PubChem BioAssay (NCATS).

SMILES strings stand for the structures. Records with an inconclusive call do not appear. Activity calls are given as the source filed them. Unless noted, the call rests on the fitted dose curve; in most records, active means well fitted curve in the direction sought with a large enough effect; inconclusive means small, poorly fitted or top-dose-only effect, or another doubt; inactive means no such curve, though single readings can be large; an effect the other way counts as inactive or inconclusive.

Test [1] can be described thus: Primary qHTS for Huh7 cytotoxicity: counterscreen for inhibitors of MERS-S pseudotyped particle cell entry (AID 1479147; calls by dose curve). Particulars: outcome: at 57.1 µM (top of the series) unless noted. In general terms: Quantitative high-throughput screening tests each substance at several concentrations.
Test [2] can be described thus: KB-8-5-11 Cancer Cell Toxicity qHTS against the NCATS CANVASS Library (AID 1347364). Summed up: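 Plate 500 KB-8-5-11 cells per well in DMEM + 10% FBS, add compounds by pin transfer, incubate 72 hr at 37C. Add CellTiter-Glo, wait 10 minutes at room temperature, read luminescence.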
Test [3] in a line: KB-3-1 Cancer Cell Toxicity qHTS against the NCATS CANVASS Library (AID 1347366). Summed up: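 500 KB-3-1 cells/well; compounds pin-transferred, 11-pnt series; 72 hr, 37C/5% CO2; CellTiter-Glo, 10 min RT; luminescence read-out.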
Test [4] is described as follows: qHTS for ATAD5 Agonist screened against the NCATS CANVASS Library (AID 1347367). A digest of the protocol:
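Luminescence read-out: ATAD5-driven luciferase in stably transfected HEK 293T cells, which rises post-transcriptionally with DNA damage. Cells were exposed 16hr at 37C to test compound; a CellTiter-Fluor fluorescence read (1hr) measured viability first.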

Test [5] is described as follows: MCF7 Cancer Cell Toxicity qHTS against the NCATS CANVASS Library (AID 1347369). Summed up:
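Luminescent ATP signal (CellTiterGlo) served as the cytotoxicity read-out after MCF7 breast cancer cells had been incubated 72 hr at 37C with natural products in an 11-point titration.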

Test [6] in a line: J3T Cancer Cell Toxicity qHTS against the NCATS CANVASS Library (AID 1347371). A digest of the protocol:
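Cells plated at 500 per well, compounds pin-transferred, plates incubated 72 hr at 37C, then CellTiterGlo added and luminescence read to measure ATP content.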

In test [7] the target is Nuclear receptor subfamily 1 group I member 3 (Homo sapiens) (UniProt Q14994). The test is described as follows: qHTS for Constitutive Androstane Receptor (CAR) Antagonist screened against the NCATS CANVASS Library (AID 1347372). A digest of the protocol:
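HepG2 cells stably carrying hCAR and a CYP2B6-2.2kb luciferase reporter were exposed to compounds plus 50 nM CITCO for 24hr at 37C. CAR activity was read by ONE-Glo luminescence, with viability measured first by CellTiter-Fluor.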

The target is the same in test [8]. The test is described as follows: qHTS for Constitutive Androstane Receptor (CAR) Agonist screened against the NCATS CANVASS Library (AID 1347373). A digest of the protocol: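 HepG2-hCAR-CYP2B6 cells, 2500/well, attached 4hr; cpd + PK11195 1.5uM final; 24hr 37C 5% CO2. CellTiter-Fluor viability read, then ONE-Glo luminescence for CAR activation.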
The nature of test [9]: qHTS for Hypoxia signaling pathway (HIF-1) agonists against the NCATS CANVASS Library (AID 1347375). A digest of the protocol: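 ME-180 HRE-bla reporter cells; 2,000/well, 0.5% dialyzed FBS; cpd added after 5 h, 17 h 37C/5% CO2; CCF4-AM 2 h RT; FRET 460/530 nm; CellTiter-Glo viability same wells, 30 min.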
Test [10] is described as follows: 10-beta competent E. coli microbial cell viability qHTS against the NCATS CANVASS Library (AID 1347376). A digest of the protocol:
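E. coli 10-beta, 0.2 OD; cpds 11-pt; o/n 37C, 5% CO2; BacTiter-Glo 20 min RT; luminescence (ATP) = viable cells. Daunomycin ctrl.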

Test [11] can be described thus: qHTS for H2AX Agonists against the NCATS CANVASS Library (AID 1347378). A digest of the protocol:
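TR-FRET readout (ex 320 nm, em 665/620 nm ratio) of phospho-H2AX (S139) in CHO-K1 lysates. Cells treated 3 hr at 37C with compound titration, 0.76% DMSO; lysis 30 min, antibody detection 24 hr at RT.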

Test [12] is described as follows: Inflammasome Signaling qHTS Counterscreen: IL-1-beta AlphaLISA counterscreen against the NCATS CANVASS Library (AID 1347381). Summed up: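 Cell-free interference check: compounds added to medium spiked with 4 pg purified IL-1β. Anti-IL-1β acceptor beads (6 ug/mL) with 0.6 nM biotinylated antibody added for 1 h at RT, then streptavidin donor beads (24 ug/mL) for 30 min in the dark. AlphaLISA read at 680/615 nm.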

Test [13] is described as follows: Cytotoxicity qHTS for assessment of Hepg2 cells membrane integrity screened against the NCATS CANVASS Library (AID 1347387). Summed up: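 qHTS, 11-pt conc. series, 0.59 nM - 46 uM final; HepG2 2000 cells/well, overnight attachment; 5 hr compound exposure 37C/5% CO2; CytoTox-ONE, 10 min RT; fluorescence ex560/em590 = LDH from damaged membranes.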
Test [14] in a line: qHTS assay for small molecule disruptors of mitochondrial membrane potential screened against the NCATS CANVASS Library (AID 1347389). Summed up:
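HepG2, 2,000 cells/well, attached overnight; compound 1 hr, 37C, 5% CO2; Mito-MPS dye 30 min, 37C; fluorescence 535 nm (monomer) and 590 nm (aggregate); decreased 590/535 ratio = depolarization.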

Test [15] is described as follows: Secretion counterscreen for inhibitors of the SERCaMP assay screened against the NCATS CANVASS Library (AID 1347390). Summed up: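 Luminescence from constitutively secreted GLuc in SH-SY5Y-GLuc STOP cells, read after coelenterazine addition, served as read-out. Compounds tested 0.001 - 77 uM for 20 h at 37C; Brefeldin A as positive control.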
The nature of test [16]: qHTS for activators of Nrf2/ARE signaling pathway screened against the NCATS CANVASS Library (AID 1347391). Summed up: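 Plate ARE-bla HepG2 cells at 2000/well and let them settle 5 h. Pin-transfer compounds in DMSO, incubate 16 h at 37C. Load CCF4 for 2 h at room temperature and read blue/green fluorescence.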
Test [17] in a line: qHTS for activators of dead-cell proteases activity screened against the NCATS CANVASS Library (AID 1347392). A digest of the protocol:
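HepG2 cells (2000/well) attached 18 h at 37C, then exposed 5 h to compounds (11-point qHTS). Dead-cell protease activity read as luminescence from cell-impermeant AAF-aminoluciferin substrate after 15 min at room temperature.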

The nature of test [18]: qHTS for inhibitors of Wild type Zika virus screened against the NCATS CANVASS Library (AID 1347396). A digest of the protocol: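 Vero 766 (African green monkey) cells, 1000 per well, attached overnight, then compounds were added in an 11-point series before wild-type Zika virus infection. After 72 h at 37C, cell viability was read as CellTiter Glo luminescence.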
A short description of test [19]: qHTS for inhibitors of Rabies Virus screened against the NCATS CANVASS Library (AID 1347402; calls by dose curve).
Test [20] can be described thus: Primary qHTS to identify inhibitors of SARS-CoV-2 cell entry (AID 1645846; calls by dose curve). Conditions: activity change, negative = inhibition: at 57.1 µM (top of the series) unless noted. Summed up:
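HEK293-ACE2 (Expi293F, stable hACE2), 1500 cells/well, o/n 37C; cpd 23 nL pin, 1 h; MLV-PP w/ SARS-CoV-2-S (Wuhan-Hu-1, Δ19 C-term); 48 h 37C; Bright-Glo luminescence; normalized vs S-PP and bald PP.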

Nuclear receptor subfamily 1 group I member 3 (Homo sapiens), sequence (Q14994 whole entry, looked up): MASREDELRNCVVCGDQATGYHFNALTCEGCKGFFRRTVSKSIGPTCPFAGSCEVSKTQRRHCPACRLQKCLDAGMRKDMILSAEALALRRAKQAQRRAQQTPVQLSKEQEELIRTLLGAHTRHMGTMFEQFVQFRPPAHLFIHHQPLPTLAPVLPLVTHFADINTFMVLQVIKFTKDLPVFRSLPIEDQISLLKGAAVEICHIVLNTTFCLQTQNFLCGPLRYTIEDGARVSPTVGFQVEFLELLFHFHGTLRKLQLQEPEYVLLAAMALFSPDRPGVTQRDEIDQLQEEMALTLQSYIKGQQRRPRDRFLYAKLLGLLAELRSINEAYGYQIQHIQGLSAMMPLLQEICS

Turning to `CN1CCC2=C(C1)c1ccccc1Cc1ccccc12`, in test [1], the compound was called inactive.

As for `CN1C(=O)[C@]23CC4C(C)(C)[C@@]5(C[C@@]41CN2CC[C@@]3(C)O)C(=O)Nc1c5ccc2c1OC=CC(C)(C)O2` (some centres undefined), the Potency result in test [2], in test [3], in test [4], in [5], in test [6] and in test [7] was “inactive” in each case. In addition, the Potency entry in test [9], in test [11], in test [14], in [15], in test [16] and in test [17] was “inactive” each time. Moreover, in [18], the Potency result was “inactive”. Further, the compound was classed as inactive in [8], in test [10], in test [12], in [13] and in test [19].

`C/C=C1/CN2CC[C@]34C(=Nc5ccccc53)[C@@H]2C[C@@H]1[C@H]4C(=O)OC`: the Potency entry in test [2], in [3], in test [4], in test [5], in test [6] and in [7] was “inactive” throughout. Moreover, the Potency result in test [9], in test [11], in [14], in [15], in test [16] and in test [17] was “inactive” each time. Moreover, the Potency result in [18] is “inactive”. The result in test [8], in test [10], in test [12], in [13] and in test [19] was inactive.

In the case of `Cc1ncc(OC[C@@]2(c3cccc(F)c3)C[C@H]2C(=O)Nc2ccc(F)cn2)c(C)n1`, the Potency entry in test [20] is “inactive”.

Turning to `C[C@H](Nc1ncnc2nc[nH]c12)c1nc2ccc(F)cc2c(=O)n1-c1ccccc1`, in test [20], the activity change, negative = inhibition was -57.8%.
